Inconclusive results are not listed. Activity calls are given as the source filed them. The call rests on the fitted dose curve.

A short description of test [1]: Primary qHTS for inhibitors of SARS-S pseudo-typed particle cell entry (AID 1479145). Further: nearly all actives have a fitted effect of over 45% in size.
Test [2] can be described thus: Primary qHTS for Vero E6 cytotoxicity: counterscreen for inhibitors of SARS-S pseudo-typed particle cell entry (AID 1479150). For orientation: qHTS replaces the single test concentration by a dilution series.
Test [3] can be described thus: Primary qHTS for Huh7 cytotoxicity: counterscreen for inhibitors of MERS-S pseudotyped particle cell entry (AID 1479147).
Test [4] in a line: Primary qHTS for inhibitors of MERS-S pseudo-typed particle cell entry (AID 1479149). Further: nearly all actives have a fitted effect of over 60% in size.
Test [5] in a line: Confirmatory qHTS for VERO E6 Cytotoxicity Assay: Counterscreen for SARS-CoV-2 CPE Assay (AID 1508605). Further: nearly all actives have a fitted effect of over 60% in size.
Potency means the concentration at half of the fitted maximal effect.

For `C#C[C@]1(O)CC[C@H]2[C@@H]3CCc4cc(O)ccc4[C@H]3CC[C@@]21C`, the Potency entry in test [1] and in test [2] was “inactive” each time.

Turning to `CC(=O)OCC(=O)Nc1cc(C#N)cc(NC(=O)COC(C)=O)c1Cl`, the Potency result in test [3], in test [4] and in test [2] was “inactive” each time.

For `Oc1ccc(Cl)cc1Cc1cc(Cl)ccc1O`, the Potency entry in test [3] was “inactive”.

Turning to `O=C(O)c1cccc(-c2noc(-c3ccccc3F)n2)c1`, the Potency result in test [1] and in test [4] was “inactive” throughout.

For `Clc1ccccc1C(c1ccccc1)(c1ccccc1)n1ccnc1`, the Potency entry in test [3] was “inactive”.

Take `N/C(=N\N=C\c1ccc(Cl)cc1)N/N=C/c1ccc(Cl)cc1`: the Potency result in test [3] and in test [4] was “inactive” throughout.

For `CCCCOc1cc(C(=O)OCCN(CC)CC)ccc1N`, the Potency entry in test [1] and in test [2] was “inactive” in each case.

With `Cc1cc2nc3ccc(=[N+](C)C)cc-3sc2cc1N`, the Potency in test [1] was 14.1 µM (active); in test [4], 17.8 µM (active).

With `CN(C)c1ccc(C(=C2C=CC(=[N+](C)C)C=C2)c2ccccc2)cc1`, the values for the Potency in test [1] and in test [4] were 2.24 µM (active) and 0.891 µM (active), respectively.

Regarding `CCN(CC)CCCN(c1ccccc1)C1Cc2ccccc2C1`, the Potency in test [1] is 17.8 µM (active). The Potency result in test [2] is “inactive”.

For `CNC[C@H](O)c1ccc(O)c(O)c1`, the Potency result in test [1], in test [4] and in test [2] was “inactive” each time.

As to `Oc1c(Cl)cc(Cl)cc1Sc1cc(Cl)cc(Cl)c1O`, in test [3], the Potency entry is “inactive”.

On to `CC1=C(C(=O)OC(C)C)C(c2cccc([N+](=O)[O-])c2)C(C(=O)OC2CN(C(c3ccccc3)c3ccccc3)C2)=C(N)N1` (stereo not drawn), for which the Potency entry in test [3] and in test [4] was “inactive” each time.

Turning to `CN1CCCC(CC2c3ccccc3Sc3ccccc32)C1` (stereo not drawn), the Potency in test [1] is 20 µM (active). Further, the Potency result in test [2] was “inactive”.

For the compound `COc1ccc(-c2nc3ccc(C4=NNC(=O)CC4C)cc3[nH]2)cc1` (stereo not drawn), the Potency result in test [1], in test [4] and in test [2] was “inactive” in each case.

Regarding `C[n+]1cc2c3c(ccc2c2ccc4cc5c(cc4c21)OCO5)OCO3`, the Potency in test [3] is 8.91 µM (active).

For the compound `COc1ccc(-c2cc(C(F)F)nn2-c2ccc(S(N)(=O)=O)cc2)cc1F`, the Potency entry in test [1], in test [3] and in test [2] was “inactive” throughout.

`CCCCCCc1ccc(O)cc1O`: the Potency result in test [1] and in test [2] was “inactive” in each case. Also, the Potency in test [4] is 0.891 µM (active).

Consider `Oc1c(I)cc(Cl)c2cccnc12`, for which the Potency entry in test [1] and in test [2] was “inactive” throughout. The Potency in test [5] is 3.16 µM (active).

Turning to `CC(C)=CCC/C(C)=C/CC/C(C)=C/C(=O)OCC(=O)[C@@]1(O)CC[C@H]2[C@@H]3CCC4=CC(=O)C=C[C@]4(C)[C@H]3[C@@H](O)C[C@@]21C`, the Potency entry in test [1] and in test [2] was “inactive” each time.

On to `O=C(Nc1ccc([N+](=O)[O-])cc1Cl)c1cc(Cl)ccc1O`, for which the results for the Potency in test [1], in test [4] and in test [2] were 0.501 µM (active), 2 µM (active) and 1.58 µM (active), respectively.

As for `C#CC1(O)CC[C@H]2[C@@H]3CCC4=CCCC[C@@H]4[C@H]3CC[C@@]21C` (stereo partly drawn), the Potency result in test [3], in test [4] and in test [2] was “inactive” throughout.

Turning to `CCN1C(=O)c2ccccc2C1Nc1ccc(OCCN2CCCCC2)cc1` (stereo not drawn), the Potency result in test [3], in test [4] and in test [2] was “inactive” in each case.

With `CCn1c(=O)c2c(nc(C=Cc3ccc(OC)c(OC)c3)n2C)n(CC)c1=O`, the Potency result in test [3], in test [4] and in test [2] was “inactive” each time.

For `CC[N+](CC)(CC(=O)Nc1c(C)cccc1C)Cc1ccccc1`, the Potency result in test [3], in test [4] and in test [2] was “inactive” each time.

Take `CCCC(=O)OC[C@@H](OC(=O)CCC)[C@@H](OC(=O)CCC)[C@H](Cn1c2nc(=O)[nH]c(=O)c-2nc2cc(C)c(C)cc21)OC(=O)CCC`: the Potency entry in test [3], in test [4] and in test [2] was “inactive” throughout.

For the compound `CN1CCN(C2=Nc3ccccc3Sc3ccc(Cl)cc32)CC1`, the Potency result in test [3], in test [4] and in test [2] was “inactive” each time.

For `Cc1ccc(/C(=C\CN2CCCC2)c2ccccn2)cc1`, the Potency entry in test [3], in test [4] and in test [2] was “inactive” throughout.

For `O=C1O[C@H]([C@@H](O)CO)C(O)=C1O`, the Potency entry in test [3], in test [4] and in test [2] was “inactive” each time.

Take `C[C@@H]1CCC[C@H](C)N1CCCC(O)(c1ccccc1)c1ccccn1` (stereo partly drawn): the Potency entry in test [3], in test [4] and in test [2] was “inactive” in each case.

In the case of `Cc1ccc(N(CC2=NCCN2)c2cccc(O)c2)cc1`, the Potency result in test [3], in test [4] and in test [2] was “inactive” each time.

Regarding `C=CCc1ccccc1OCC(O)CNC(C)C` (stereo not drawn), the Potency entry in test [3], in test [4] and in test [2] was “inactive” in each case.

For `OC(CCN1CCCCC1)(c1ccccc1)c1ccccc1`, the Potency entry in test [3], in test [4] and in test [2] was “inactive” in each case.

Regarding `CCOCCn1c(N2CCCN(C)CC2)nc2ccccc21`, the Potency entry in test [3], in test [4] and in test [2] was “inactive” each time.

For the compound `CC1CC(=O)NN=C1c1ccc(NCC(C)(C)NCC(O)COc2cc(Cl)ccc2C#N)cc1` (stereo not drawn), the Potency entry in test [3], in test [4] and in test [2] was “inactive” in each case.

For `CN(C)CCN1C(=O)c2ccccc2N(C)c2ccccc21`, the Potency entry in test [3], in test [4] and in test [2] was “inactive” throughout.

For the compound `O=C(OCC(O)CO)c1ccccc1Nc1ccnc2c(C(F)(F)F)cccc12` (stereo not drawn), the Potency result in test [3], in test [4] and in test [2] was “inactive” each time.

`C1CCN2C[C@@H]3C[C@@H](CN4CCCC[C@@H]34)[C@H]2C1`: the Potency result in test [3], in test [4] and in test [2] was “inactive” each time.

`CCOC(=O)[C@H](CCc1ccccc1)N[C@@H](C)C(=O)N(CC(=O)O)C1Cc2ccccc2C1`: the Potency result in test [3], in test [4] and in test [2] was “inactive” throughout.

For `Cc1c(-c2ccccc2)oc2c(C(=O)OCCN3CCCCC3)cccc2c1=O`, the Potency result in test [3], in test [4] and in test [2] was “inactive” each time.

Take `C/C=C/C(=O)N(CC)c1ccccc1C`: the Potency entry in test [3], in test [4] and in test [2] was “inactive” throughout.

As for `O=C(NC1CCN(CCc2c[nH]c3ccccc23)CC1)c1ccccc1`, the Potency entry in test [3], in test [4] and in test [2] was “inactive” each time.

Take `COC1=C(OC)C(=O)C(CCCCCCCCCCO)=C(C)C1=O`: the Potency entry in test [3], in test [4] and in test [2] was “inactive” each time.

For the compound `CCCCCCOC(=O)NC(=N)c1ccc(NCc2nc3cc(C(=O)N(CCC(=O)OCC)c4ccccn4)ccc3n2C)cc1`, the Potency entry in test [3] and in test [2] was “inactive” in each case. In addition, the Potency in test [4] was 10 µM (active).

Take `CCCCCCCCCCCCCCCCC(C(=O)O)C(O)(CC(=O)O)C(=O)O` (stereo not drawn): the Potency entry in test [3], in test [4] and in test [2] was “inactive” each time.

Take `CCOC(=O)OC(C)OC1=C(C(=O)Nc2ccccn2)N(C)S(=O)(=O)c2ccccc21` (stereo not drawn): the Potency entry in test [3], in test [4] and in test [2] was “inactive” each time.

For `CCC1NC(=O)c2cc(S(N)(=O)=O)c(Cl)cc2N1` (stereo not drawn), the Potency result in test [3], in test [4] and in test [2] was “inactive” in each case.

Values taken from PubChem BioAssay (NCATS).
